Assay outcomes (PubChem)
HPGD block: qHTS Assay for Inhibitors of HPGD (15-Hydroxyprostaglandin Dehydrogenase); 15-hydroxyprostaglandin dehydrogenase [NAD(+)] (Homo sapiens), P15428; purified HPGD, NADH fluorescence kinetic, PGE2 substrate; Potency, µM, without a hit: top-dose activity change, negative = inhibition, most hits filed as inhibitors; 150,000 compounds, 4.3% hits; active = well fitted inhibition curve with a large enough effect, not every such curve was filed as active; inconclusive = small, poorly fitted or top-dose-only effect, or another doubt; inactive = no such curve, though single readings can be large or run the other way; also: potency is read from the fitted curve at half-maximal effect; % is scaled to controls: 0 for no effect and ±100 for the full control effect
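NADH formation kinetics: reaction with 30 uM PGE2 and 1 mM NAD+ (final), 20 nM enzyme, Tris-HCl pH 8 with Tween 20, after 15 min compound preincubation at room temperature. Fluorescence change, last versus first of five reads.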
HTT ATP protect: qHTS Multiplex Assay to Identify Dual Action Probes in a Cell Model of Huntington: Cytoprotection (ATP). PC12 HTT-Q103 induced, cytoprotection, ATP luminescence, 40 h. Potency, µM (top dose mostly 56.4 µM), inactives show cytoprotection (ATP increase), usual class: activators. 230,000 compounds, 0.14% hits. AID 1471, 2008; also: potency is read from the fitted curve at half-maximal effect; % of control where 0% means no effect; nearly all actives have a fitted effect of over 45% in size
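Compounds were screened for protection of PC12 cells against cell death after tebufenozide induction (100 nM final) of mutant Huntingtin exon 1 (Q103) fused to GFP.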
PNC assembly inh: High Content Assay for Compounds that inhibit the Assembly of the Perinucleolar Compartment; PC3M PTB-GFP, PNC prevalence imaging, 16 h; stronger effect = lower value; activity change (PNC), negative = inhibition, % at 10 µM; 140,000 compounds, 3.1% hits; AID 2417, 2010;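 active = readout at or below -70, meaning at least 70% loss of cells showing the perinucleolar compartment, a nuclear body marking cancer cells; inconclusive = readout between -30 and a set limit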;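 also: plate controls were DMSO wells for no effect and camptothecin positive control wells for full effect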
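Compounds are pinned in duplicate onto adhered PC3M cells stably expressing GFP-tagged PTB and incubated 16 h at 37 C. Cells are then fixed, nuclei stained with Hoechst, and PNC-positive cells counted.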
HttQ103 aggreg: qHTS Multiplex Assay to Identify Dual Action Probes in a Cell Model of Huntington: Aggregate Formation (GFP); PC12 HttQ103-GFP aggregates, Acumen cytometry, 40 h; Potency, µM (doses to about 46.1 µM), inactives show top-dose activity change, negative = inhibition, usual class: inhibitors; 220,000 compounds, 1.1% hits; AID 1688, 2009; also: potency is read from the fitted curve at half-maximal effect; % is scaled to controls: 0 for no effect and ±100 for the full control effect; nearly all actives have a fitted effect of over 60% in size
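Ecdysone-promoter PC12 model expressing HTT exon 1 Q103 fused to GFP, induced by tebufenozide at 100 nM final. Compounds titrated; aggregates sized 1–25 µm scored on a 488 nm laser cytometer.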
CBFb-RUNX1 inh: qHTS Assay for Compounds Blocking the Interaction Between CBF-beta and RUNX1 for the Treatment of Acute Myeloid Leukemia. AlphaScreen CBFb-His/RUNX1-biotin binding, biochemical. Potency, µM (top dose mostly 59.8 µM), inactives show top-dose activity, negative = inhibition, usual class: inhibitors. 230,000 tested, under 10 active. AID 1477, 2009; also: % of control where 0% means no effect
Target sequence (Q01196 whole entry, looked up): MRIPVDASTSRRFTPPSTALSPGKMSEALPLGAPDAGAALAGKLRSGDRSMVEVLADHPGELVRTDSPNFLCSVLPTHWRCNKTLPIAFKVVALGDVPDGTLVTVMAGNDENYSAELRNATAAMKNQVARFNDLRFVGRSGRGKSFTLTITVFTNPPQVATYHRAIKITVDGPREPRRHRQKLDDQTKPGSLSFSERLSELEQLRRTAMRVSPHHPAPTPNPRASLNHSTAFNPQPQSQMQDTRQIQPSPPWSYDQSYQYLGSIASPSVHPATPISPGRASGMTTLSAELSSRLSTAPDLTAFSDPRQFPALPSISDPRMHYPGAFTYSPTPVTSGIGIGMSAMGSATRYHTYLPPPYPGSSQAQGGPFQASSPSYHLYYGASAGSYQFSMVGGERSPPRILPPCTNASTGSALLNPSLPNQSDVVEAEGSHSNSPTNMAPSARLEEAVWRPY
Target sequence (Q13951 whole entry, looked up): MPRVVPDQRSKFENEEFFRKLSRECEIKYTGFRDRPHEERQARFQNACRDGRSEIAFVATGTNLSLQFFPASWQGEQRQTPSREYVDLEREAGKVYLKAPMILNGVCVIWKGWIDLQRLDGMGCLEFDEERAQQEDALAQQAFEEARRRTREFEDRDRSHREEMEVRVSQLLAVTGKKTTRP
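AlphaScreen binding: CBFb-His and RUNX1-biotin (30 nM each) preincubated 20 min, compound added for 15 min, then nickel and streptavidin beads for 90 min, all at room temperature. Disruption of the interaction by any mechanism counts as activity.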
ALDH1A1 block: qHTS Assay for Inhibitors of Aldehyde Dehydrogenase 1 (ALDH1A1). 220,000 compounds, 7.3% hits. AID 1030, 2008. Potency, µM (series often up to 75.3 µM), for inactives: top-dose activity, negative = inhibition, usual class: inhibitors. Aldehyde dehydrogenase 1A1 (Homo sapiens), P00352. Purified ALDH1A1, NADH fluorescence, propionaldehyde substrate; active = well fitted inhibition curve with a large enough effect, not every such curve was filed as active; inconclusive = small, poorly fitted or top-dose-only effect, or another doubt; inactive = no such curve, though single readings can be large or run the other way;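 also: potency is read from the fitted curve at half-maximal effect; plate controls were no enzyme wells and a reference inhibitor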
Active calls of the source: *; ? = inconclusive; · = no result shown; [ ] = another dose, or the depositor's remark. Shown are actives, neighbours in structure and some others; about 11% of the full set was active somewhere. Unless noted, calls follow the shape of the dose curve; as a rule, active = well fitted curve in the direction sought with a large enough effect; inconclusive = small, poorly fitted or top-dose-only effect, or another doubt; inactive = no such curve, though single readings can be large; an effect the other way counts as inactive or inconclusive.

SMILES | HPGD block | HTT ATP protect | PNC assembly inh | HttQ103 aggreg | CBFb-RUNX1 inh | ALDH1A1 block
CCCn1c(NC(=O)c2cccc(C)c2C)nc2ccccc21 | -12% | -57% | 7 | 6.3µM* | -2% | -7%
Oc1ccccc1/C=N/Nc1nccnc1Cl | -4% | -82%[10 µM] | -88* | ? | · | 3%
N#C/C(=C\c1ccc(OCc2cccc(C(=O)O)c2)cc1)C(=O)NCc1ccco1 | · | -7%[10 µM] | · | 17%[9.22 µM] | -1% | ·
CC1(c2ccccc2)NC(=S)N2C1NC(=S)N2c1ccccc1 (centres undefined) | -2% | 8% | ? | -7%[9.22 µM] | 1% | 32µM*
COc1ccc(C(=O)Cc2ccc(OC)c(OC)c2)cc1 | -9% | 11%[10 µM] | ? | · | -2% | 6%
N#Cc1cccc(-c2cc(NCc3ccccc3)ncn2)c1 | · | -21% | · | · | · | ?
Cc1ccc(-c2nnc(NCc3ccccc3)c3ccccc23)cc1 | 3.2µM* | -11%[10 µM] | ? | 8% | -4% | 6%
COc1ccccc1C(=O)NCc1ccc(-c2nc3ccccc3s2)cc1 | 18µM* | 6%[10 µM] | ? | 17% | 1% | ?
O=C1CC(c2cccs2)CC2=C1C(c1ccccc1)n1ncnc1N2 (centres undefined) | -20% | -18% | 27 | 2% | 8% | ?
O=C(NCCN1CCCCC1)c1ccc(Cc2nc3ccccc3[nH]2)cc1 | -6% | · | · | · | · | 6%
O=C(NCc1ccco1)c1cnc2sccn2c1=O | ? | 34%[10 µM] | ? | 8% | 2% | ?
O=S(O)CO | · | · | · | · | 25% | ·
Cc1ccccc1N(C)S(=O)(=O)c1ccc2[nH]cc(C(=O)NCC3CCCO3)c(=O)c2c1 (centres undefined) | ? | 11% | -84* | -11% | 2% | ?
Cc1cccc(C[C@H](C(=O)O)N2C(=O)c3ccc(C(=O)O)cc3C2=O)c1 | · | · | · | · | 15% | ·
O=C(CCCCCNC(=S)Nc1ccc(Cl)cc1)C[N+](=O)[O-] | · | 12% | · | -1% | -3% | 10µM*
FC(F)(F)c1ccccc1-c1ccc2ncnc(NC3CC3)c2c1 | · | -33% | · | · | · | -5%
COC(=O)C(c1ccccc1Cl)N1CCc2sccc2C1 (centres undefined) | -10% | -9% | · | 7% | ? | -4%
O=C(NNc1ccnc2cc(Cl)ccc12)C1CCCCC1 | · | -112% | · | -40% | 0% | 5%
Cc1sc2ncnc(N3CCN(CCOc4ccc(Cl)cc4)CC3)c2c1C | ? | -35% | 47 | 2µM* | -8% | -6%
CCOC(=O)c1cnc(SC)nc1Sc1cc(Cl)ccc1Cl | 7.1µM* | -18% | 27 | -1% | -7% | ?
CCC(=O)Nc1ccc(N2CCN(S(C)(=O)=O)CC2)cc1 | -13% | · | 11 | 17% | 0% | 8%
Cc1ccc2cc(C=C(C#N)C#N)c(N3CCCCC3)nc2c1 | -5% | -44% | -11 | 29% | 18% | 7.9µM*
